According to PubChem BioAssay (NCI):
About 83,000 compounds went through this panel and 20% of them were active in at least one assay; those are over-represented in the sample as a whole.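 Interpretation: 100, growth as untreated; towards 0, rising growth inhibition; 0, no net growth; 0 to -100, cell death. Compounds scoring below 10 were considered active.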 A number with no mark means an inactive call. Active and inactive are the calls of the source.

Assays:
Assay in all cases: NCI-60 one-dose screen, 48 h (100 = growth as untreated, 0 = no growth, -100 = all killed)
Details in all cases: 10 µM unless noted
NCI-H23 lung = test system: NCI-H23 lung
NCI-H226 lung = test system: NCI-H226 lung
NCI-H322M lung = test system: NCI-H322M lung
HOP-62 NSCLC = test system: HOP-62 NSCLC
NCI-H460 lung = test system: NCI-H460 lung
NCI-H522 lung = test system: NCI-H522 lung
A549/ATCC NSCLC = test system: A549/ATCC NSCLC
786-0 renal = test system: 786-0 renal
COLO 205 colon = test system: COLO 205 colon
HOP-92 NSCLC = test system: HOP-92 NSCLC

Q: What does the source list for `COc1ccc2c(c1)c(C1(O)CC(CSC#N)OC1=O)cn2C(=O)c1ccc(Cl)cc1` (centres undefined)?
A: growth (NCI-H23 lung): 89.3%; growth (NCI-H226 lung): 94.8%; growth (NCI-H322M lung): 73.5%; growth (HOP-62 NSCLC): 104%; growth (NCI-H460 lung): 104%; growth (NCI-H522 lung): 95.9%; growth (A549/ATCC NSCLC): 98.6%; growth (786-0 renal): 102%; growth (COLO 205 colon): 127%

Q: Which results are given for `c1cc2c(c3c1CCNC3)OCO2`?
A: growth (NCI-H23 lung): 94.8%; growth (NCI-H226 lung): 103%; growth (NCI-H322M lung): 102%; growth (HOP-62 NSCLC): 96.6%; growth (NCI-H460 lung): 114%; growth (NCI-H522 lung): 75.6%; growth (A549/ATCC NSCLC): 66%; growth (786-0 renal): 96.2%; growth (COLO 205 colon): 112%

Q: `C[C@]12CC[C@H]3[C@@H](C[C@@H]4SC(Nc5ccccc5)=N[C@@]45CC(O)CC[C@]35C)[C@@H]1CCC2O` (some centres undefined) was tested. Which growth (NCI-H23 lung) did it give?
A: 67.3%

Q: What about the growth (NCI-H226 lung) of the same compound?
A: 63.9%

Q: And the growth (NCI-H322M lung)?
A: 78.4%

Q: What about the growth (HOP-62 NSCLC) of the same compound?
A: 34.2%

Q: What about the growth (NCI-H460 lung) of the same compound?
A: 6.06% (active)

Q: What about the growth (NCI-H522 lung) of the same compound?
A: 25.8%

Q: What about the growth (A549/ATCC NSCLC) of the same compound?
A: 57.1%

Q: And the growth (786-0 renal)?
A: -49.7% (active)

Q: What about the growth (COLO 205 colon) of the same compound?
A: 57.1%

Q: Which growth (NCI-H23 lung) does the source give for `CN(C)C1C(=O)C(C(N)=O)=C(O)C2(O)C(=O)C3=C(O)c4c(O)cccc4C(C)(O)C3CC12.[Cl][Sb]([Cl])[Cl]` (centres undefined) here?
A: 46.1%

Q: What about the growth (NCI-H226 lung) of the same compound?
A: 86.6%

Q: What about the growth (NCI-H322M lung) of the same compound?
A: 46.3%

Q: What about the growth (HOP-62 NSCLC) of the same compound?
A: 45.8%

Q: What about the growth (NCI-H460 lung) of the same compound?
A: 4.47% (active)

Q: And the growth (NCI-H522 lung)?
A: 4.59% (active)

Q: What about the growth (A549/ATCC NSCLC) of the same compound?
A: 26.1%

Q: And the growth (786-0 renal)?
A: 26.6%

Q: And the growth (COLO 205 colon)?
A: 96.5%

Q: With `CC(=O)O[C@H](C[C@H](C(C)C)N(C)C(=O)[C@@H](NC(=O)[C@H]1CCCCN1C)C(C)C)c1cccc(C(=O)N[C@@H](Cc2ccccc2)C[C@H](C)C(=O)O)n1` as the compound, how does the growth (NCI-H23 lung) read?
A: 32.6%

Q: What about the growth (NCI-H226 lung) of the same compound?
A: 61.6%

Q: And the growth (NCI-H322M lung)?
A: 40.7%

Q: What about the growth (HOP-62 NSCLC) of the same compound?
A: 23%

Q: And the growth (NCI-H460 lung)?
A: 4.27% (active)

Q: And the growth (NCI-H522 lung)?
A: -12.7% (active)

Q: And the growth (A549/ATCC NSCLC)?
A: 8.55% (active)

Q: What about the growth (786-0 renal) of the same compound?
A: 13.6%

Q: And the growth (COLO 205 colon)?
A: -64% (active)

Q: For `Fc1ccc(N2COOC3(OOC2)C2CC4CC(C2)CC3C4)cc1`, which growth (NCI-H23 lung) is on record?
A: 69.4%

Q: What about the growth (NCI-H226 lung) of the same compound?
A: 105%

Q: What about the growth (NCI-H322M lung) of the same compound?
A: 91.1%

Q: What about the growth (HOP-62 NSCLC) of the same compound?
A: 83.6%

Q: What about the growth (NCI-H460 lung) of the same compound?
A: 101%

Q: What about the growth (NCI-H522 lung) of the same compound?
A: 85.2%

Q: And the growth (A549/ATCC NSCLC)?
A: 90.2%

Q: What about the growth (786-0 renal) of the same compound?
A: 12.6%

Q: What about the growth (COLO 205 colon) of the same compound?
A: 116%

Q: Which results are given for `C[C@]12CC[C@H]3[C@@H](CC4SC(N)=NC45C/C(=N/NC(N)=O)CC[C@]35C)[C@@H]1CCC2=O` (some centres undefined)?
A: growth (NCI-H226 lung): 108%; growth (NCI-H322M lung): 52.4%; growth (HOP-62 NSCLC): 75.5%; growth (NCI-H460 lung): -38.7% (active); growth (HOP-92 NSCLC): 46.6%; growth (NCI-H522 lung): -18.6% (active); growth (A549/ATCC NSCLC): 0.923% (active); growth (786-0 renal): -9.65% (active)

Q: Which growth (NCI-H23 lung) does the source give for `CSc1nc(Cl)cc(N2CC2)n1` here?
A: 103%

Q: And the growth (NCI-H226 lung)?
A: 108%

Q: What about the growth (NCI-H322M lung) of the same compound?
A: 128%

Q: What about the growth (HOP-62 NSCLC) of the same compound?
A: 103%

Q: What about the growth (NCI-H460 lung) of the same compound?
A: 105%

Q: What about the growth (NCI-H522 lung) of the same compound?
A: 126%

Q: And the growth (A549/ATCC NSCLC)?
A: 102%

Q: What about the growth (786-0 renal) of the same compound?
A: 104%

Q: What about the growth (COLO 205 colon) of the same compound?
A: 139%

Q: Which growth (NCI-H23 lung) does the source give for `COC(=O)[C@@H](C)C[C@H](Cc1ccccc1)NC(=O)c1nc([C@@H](C[C@H](C(C)C)N(C)C(=O)[C@@H](NC(=O)[C@H]2CCCCN2C)C(C)C)OC(C)=O)sc1C(C)C` here?
A: 24.6%

Q: What about the growth (NCI-H226 lung) of the same compound?
A: 52.4%

Q: What about the growth (NCI-H322M lung) of the same compound?
A: 38.1%

Q: And the growth (HOP-62 NSCLC)?
A: 11.8%

Q: What about the growth (NCI-H460 lung) of the same compound?
A: 5.54% (active)

Q: And the growth (NCI-H522 lung)?
A: -9.43% (active)

Q: What about the growth (A549/ATCC NSCLC) of the same compound?
A: 2.6% (active)

Q: What about the growth (786-0 renal) of the same compound?
A: -6.11% (active)

Q: What about the growth (COLO 205 colon) of the same compound?
A: -61.5% (active)

Q: For `O=C1CCC2(O)[C@@H]3Cc4ccc(O)c5c4[C@]2(CCN3Cc2ccoc2)C1O5` (some centres undefined), which growth (NCI-H23 lung) is on record?
A: 96.7%

Q: And the growth (NCI-H226 lung)?
A: 89.4%

Q: What about the growth (NCI-H322M lung) of the same compound?
A: 110%

Q: And the growth (HOP-62 NSCLC)?
A: 106%

Q: And the growth (NCI-H460 lung)?
A: 103%

Q: And the growth (NCI-H522 lung)?
A: 95.4%

Q: And the growth (A549/ATCC NSCLC)?
A: 102%

Q: And the growth (786-0 renal)?
A: 103%

Q: And the growth (COLO 205 colon)?
A: 105%

Q: What does the source list for `O=C1CN=C(c2ccc(Cl)cc2)c2sccc2N1`?
A: growth (NCI-H23 lung): 98%; growth (NCI-H226 lung): 93.6%; growth (NCI-H322M lung): 91.2%; growth (HOP-62 NSCLC): 106%; growth (NCI-H460 lung): 108%; growth (NCI-H522 lung): 82.5%; growth (A549/ATCC NSCLC): 101%; growth (786-0 renal): 103%; growth (COLO 205 colon): 123%

Q: `COC(=O)[C@@H](C)C[C@H](Cc1ccccc1)NC(=O)c1csc([C@@H](C[C@H](C(C)C)N(C)C(=O)C2(NC(=O)[C@H]3CCCCN3C)CCC2)OC(C)=O)n1` was tested. Which growth (NCI-H23 lung) did it give?
A: 18.6%

Q: What about the growth (NCI-H226 lung) of the same compound?
A: 48.7%

Q: And the growth (NCI-H322M lung)?
A: 43.6%

Q: And the growth (HOP-62 NSCLC)?
A: 18.8%

Q: What about the growth (NCI-H460 lung) of the same compound?
A: 4.21% (active)

Q: And the growth (NCI-H522 lung)?
A: -13.8% (active)

Q: What about the growth (A549/ATCC NSCLC) of the same compound?
A: 15.2%

Q: And the growth (786-0 renal)?
A: 20.9%

Q: And the growth (COLO 205 colon)?
A: -59.1% (active)

Q: With `ClCCN(CCCl)c1ccc(/C=N/Nc2ncnc3nc[nH]c23)cc1` as the compound, how does the growth (NCI-H23 lung) read?
A: 68.8%

Q: And the growth (NCI-H226 lung)?
A: 79%

Q: And the growth (NCI-H322M lung)?
A: 97.7%

Q: And the growth (HOP-62 NSCLC)?
A: 82%

Q: And the growth (NCI-H460 lung)?
A: 39.1%

Q: What about the growth (NCI-H522 lung) of the same compound?
A: 61%

Q: What about the growth (A549/ATCC NSCLC) of the same compound?
A: 87.7%

Q: And the growth (786-0 renal)?
A: 80.2%

Q: What about the growth (COLO 205 colon) of the same compound?
A: 90.5%

Q: `CN1C(=O)N[C@H]2[C@@H]3NC(=O)c4ccc(Br)n4[C@@H]3C[C@]21O` was tested. Which growth (NCI-H23 lung) did it give?
A: -14.5% (active)

Q: What about the growth (NCI-H226 lung) of the same compound?
A: -17.4% (active)

Q: And the growth (NCI-H322M lung)?
A: -6.85% (active)

Q: And the growth (HOP-62 NSCLC)?
A: -31.8% (active)

Q: And the growth (NCI-H460 lung)?
A: -10.6% (active)

Q: What about the growth (NCI-H522 lung) of the same compound?
A: -38.2% (active)

Q: What about the growth (A549/ATCC NSCLC) of the same compound?
A: -9.09% (active)

Q: What about the growth (786-0 renal) of the same compound?
A: -19.3% (active)

Q: And the growth (COLO 205 colon)?
A: -49.5% (active)

Q: With `O=[N+]([O-])c1cc([N+](=O)[O-])c(Cl)cc1Cl` as the compound, how does the growth (NCI-H23 lung) read?
A: -56.4% (active)

Q: And the growth (NCI-H226 lung)?
A: -59% (active)

Q: What about the growth (NCI-H322M lung) of the same compound?
A: 40.6%

Q: What about the growth (HOP-62 NSCLC) of the same compound?
A: -73.9% (active)

Q: What about the growth (NCI-H460 lung) of the same compound?
A: -45.8% (active)

Q: What about the growth (NCI-H522 lung) of the same compound?
A: -69.6% (active)

Q: What about the growth (A549/ATCC NSCLC) of the same compound?
A: 39.9%

Q: What about the growth (786-0 renal) of the same compound?
A: -67.8% (active)

Q: And the growth (COLO 205 colon)?
A: -75.7% (active)
